# Measured values: PubChem BioAssay (Tox21)
# “And” between values parts separate entries of the source, which are not always exact repeats. Identical values can stand only once. Records with an inconclusive call do not appear. Where a call stands in place of a potency, no number is given. Some compounds were tested as several samples or in several runs, with calls that do not always agree. The source made the active and inactive calls. Unless noted, calls come from the whole dose curve.
# What was measured:
# [1] = Nuclear factor erythroid 2-related factor 2/antioxidant responsive element (Nrf2/ARE) small molecule agonists: qHTS cell viability counter screen in human keratinocytes (AID 1919968; active = well fitted curve in the direction sought with a large enough effect in the repeat runs; an effect the other way counts as inactive or inconclusive; note: nearly all actives have a fitted effect of over 55% in size)
# Outline: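 Viability counter-screen: KeratinoSens reporter cells, DMSO-delivered compounds, 23 h at 37 C, CellTiter-Fluor fluorescence.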
# [2] = Nuclear factor erythroid 2-related factor 2/antioxidant responsive element (Nrf2/ARE) small molecule agonists: luciferase reporter gene qHTS assay in human keratinocytes (AID 1919969); note: nearly all actives have a fitted effect of over 35% in size; note: potency is the fitted concentration of half-maximal effect
# [3] = molecular target: Gonadotropin-releasing hormone receptor (Homo sapiens) (UniProt P30968); experiment: Human gonadotropin-releasing hormone receptor (GnRHR) small molecule agonists, calcium flux assay in GnRHR-HEK293 cells (AID 1920063); note: nearly all actives have a fitted effect of over 35% in size
# Outline: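 Tox21-format agonist screen using human GnRHR-expressing HEK293 cells and a fluorescent calcium dye; kinetic 3-min fluorescence reading after compound addition, 15-point concentration series run in triplicate.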
# [4] = molecular target: KiSS-1 receptor (Homo sapiens) (UniProt Q969F8); experiment: Human kisspeptin (KISS1R) small molecule agonists, calcium flux assay in KISS1R-HEK293 cells (AID 1920064; active = well fitted curve in the direction sought with a large enough effect in the repeat runs; an effect the other way counts as inactive or inconclusive)
# Outline: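 Intracellular calcium mobilization in KISS1R-HEK293 cells was recorded by fluorescence (Ex/Em 480/540) for 3 min following compound addition to cells pre-loaded 1 h with calcium dye.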
# [5] = G protein-coupled receptor (GPCR) small molecule agonists, calcium flux assay: HEK293 wild type cell line counter screen (AID 1920065)
# Outline: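 In this agonist-mode screen, ATP is the positive control and DMSO the vehicle. Cells grow 18 h before a 1 h dye incubation at 37 C; signal is taken at Ex/Em 480/540 over 3 min.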
# [6] = p53 small molecule agonists, cell-based qHTS assay with human liver microsomes (AID 1963577)
# Outline: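 p53RE-bla reporter cells were pre-incubated 5 h at 37 C, then treated with compounds plus human liver microsomes (0.5 mg/mL final) and NADPH (0.5 mg/mL final) for 16 h at 37 C. Beta-lactamase activity was read by LiveBLAzer fluorescence after 2 h at room temperature.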
# [7] = p53 small molecule agonists, cell-based qHTS assay with rat liver microsomes (AID 1963578)
# Outline: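 p53RE-bla cells were exposed to compounds together with rat liver microsomes (0.5 mg/mL final) and NADPH (0.5 mg/mL final) for 16 h at 37 C, then read by LiveBLAzer beta-lactamase fluorescence after 2 h at room temperature.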
# [8] = p53 small molecule agonists, cell-based qHTS assay with human liver microsomes: qHTS cell viability counter screen (AID 1963579); note: nearly all actives have a fitted effect of over 45% in size
# Outline: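 p53RE-bla cells (4,000/well) were pre-incubated 5 h at 37 C, then given compounds in DMSO plus human liver microsomes (0.5 mg/mL final) and NADPH (0.5 mg/mL final) for 16 h at 37 C. Viability was read by CellTiter-Glo luminescence.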
# [9] = p53 small molecule agonists, cell-based qHTS assay with rat liver microsomes: qHTS cell viability counter screen (AID 1963580); note: nearly all actives have a fitted effect of over 45% in size
# Outline: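 In HCT-116 cells carrying a p53 response element-bla reporter, compounds were metabolically activated in situ by rat liver microsomes with NADPH over 16 h. Cell ATP content then served as the cytotoxicity measure.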
# [10] = p53 small molecule agonists, cell-based qHTS assay: qHTS cell viability counter screen (AID 1963581); note: nearly all actives have a fitted effect of over 45% in size
# Outline: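 Compounds are pinned onto HCT-116 p53RE-bla cells and left 16 h at 37 C. Following the reporter FRET read, ATP is quantified by CellTiter-Glo luminescence after 30 min at room temperature.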
# [11] = p53 small molecule agonists, cell-based qHTS assay (AID 1963582; active = well fitted activation curve with a large enough effect in the signal ratio in the repeat runs, not every such curve was filed as active; the % refers to the signal ratio)
# Outline: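 Agonist activity was scored from beta-lactamase FRET fluorescence in p53RE-bla cells treated 16 h at 37 C with compounds in DMSO, substrate incubation being 2 h at room temperature.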
# [12] = molecular target: 5-hydroxytryptamine receptor 2A (Homo sapiens) (UniProt P28223); experiment: 5-hydroxytryptamine receptor 2A (HTR2A) small molecule antagonists, cell-based qHTS assay (AID 1963586); note: nearly all actives have a fitted effect of over 45% in size
# Outline: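 Antagonist-mode intracellular calcium assay: DOI (4 nM) added after 5 min compound pre-incubation at room temperature to dye-loaded HTR2A-CHO cells. Fluorescence followed for 3 min, sampled every second.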
# [13] = molecular target: 5-hydroxytryptamine receptor 2A (Homo sapiens) (UniProt P28223); experiment: 5-hydroxytryptamine receptor 2A (HTR2A) small molecule agonists, cell-based qHTS assay (AID 1963587); note: nearly all actives have a fitted effect of over 30% in size
# Outline: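 HTR2A-CHO cells, plated 18 h at 37 C/5% CO2, dye-loaded 1 h at 37 C; compounds in DMSO added by pin tool (agonist mode). Intracellular calcium flux read as kinetic fluorescence on FDSS over 2 min at 1 s intervals.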
# [14] = molecular target: Muscarinic acetylcholine receptor M1 (Homo sapiens) (UniProt P11229); experiment: Cholinergic receptor muscarinic 1 (CHRM1) small molecule antagonists, cell-based qHTS assay (AID 1963588); note: nearly all actives have a fitted effect of over 40% in size; note: potency is the fitted concentration of half-maximal effect
# Outline: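 CHRM1-CHO calcium-flux assay, antagonist mode. Cells were seeded 18 h, dye-loaded 1 h at 37 C and given compound for 5 min at RT, then acetylcholine was added at 50nM. FDSS fluorescence was read 3 min; 15 concentrations, three runs.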
# [15] = molecular target: Muscarinic acetylcholine receptor M1 (Homo sapiens) (UniProt P11229); experiment: Cholinergic receptor muscarinic 1 (CHRM1) small molecule agonists, cell-based qHTS assay (AID 1963589); note: nearly all actives have a fitted effect of over 35% in size
# Outline: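 Stable CHRM1-CHO cells (human receptor) were incubated 18 h, dye-loaded for 1 h at 37 C and exposed to test compounds for agonist activity, with calcium-dependent fluorescence followed kinetically.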
# [16] = cAMP Responsive Elements (CRE) small molecule agonists, cell-based qHTS assay (AID 1963590)
# Outline: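 FRET-based beta-lactamase readout (LiveBLAzer B/G, 2 h RT) quantified CRE activation in HEK 293T CRE-bla cells after 3 h treatment with DMSO-dissolved compounds.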
# [17] = molecular target: Beta-2 adrenergic receptor (Homo sapiens) (UniProt P07550); experiment: Adrenergic beta2 receptor (ADRB2) small molecule antagonists, cell-based qHTS assay (AID 1963592); note: series mostly up to about 92 µM; nearly all actives have a fitted effect of over 50% in size
# Outline: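 Cells (CHO, stable ADRB2 overexpression) incubated 18-20hr at 37C; compounds added from DMSO; agonist mix (1nM isoproterenol, 100uM IBMX, 25uM Ro-20-1724) added; 0.5hr RT; d2-cAMP and anti-cAMP-cryptate added; 1hr RT; 665/615 nm read.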
# [18] = molecular target: D(2) dopamine receptor (Homo sapiens) (UniProt P14416); experiment: Dopamine D2 receptor (DRD2) small molecule agonists, cell-based qHTS assay (AID 1963594); note: nearly all actives have a fitted effect of over 35% in size
# Outline: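 HEK293 cells stably expressing DRD2 were cultured 24 h at 37 C, then given Ro20-1724 (0.1 mM final) and compounds for 10 min at room temperature. NKH477 (200nM) was then added for 30 min. cAMP was read by HTRF.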
# [19] = molecular target: D(2) dopamine receptor (Homo sapiens) (UniProt P14416); experiment: Dopamine D2 receptor (DRD2) small molecule antagonists, cell-based qHTS assay (AID 1963595; active = well fitted inhibition curve with a large enough effect in the signal ratio in the repeat runs, with a control signal flat; the % refers to the signal ratio)
# Outline: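 Antagonist mode in DRD2-HEK293 cells: after compound addition with 0.1 mM Ro20-1724, cells received quinpirole (12 nM) and NKH477 (200 nM) for 30 min at room temperature; HTRF cAMP read after 1 h detection.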
# [20] = cAMP Responsive Elements (CRE) small molecule antagonists, cell-based qHTS assay (AID 1963591; active = well fitted inhibition curve with a large enough effect in the signal ratio in the repeat runs, not every such curve was filed as active; the % refers to the signal ratio)
# Outline: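 qHTS in CRE-bla HEK 293T cells: compound in DMSO, then 0.25 uM NKH477 (final), 3 h at 37 °C/5% CO2; beta-lactamase FRET read-out after 2 h substrate incubation.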
# Chain of Beta-2 adrenergic receptor (Homo sapiens) (P07550 whole entry, looked up): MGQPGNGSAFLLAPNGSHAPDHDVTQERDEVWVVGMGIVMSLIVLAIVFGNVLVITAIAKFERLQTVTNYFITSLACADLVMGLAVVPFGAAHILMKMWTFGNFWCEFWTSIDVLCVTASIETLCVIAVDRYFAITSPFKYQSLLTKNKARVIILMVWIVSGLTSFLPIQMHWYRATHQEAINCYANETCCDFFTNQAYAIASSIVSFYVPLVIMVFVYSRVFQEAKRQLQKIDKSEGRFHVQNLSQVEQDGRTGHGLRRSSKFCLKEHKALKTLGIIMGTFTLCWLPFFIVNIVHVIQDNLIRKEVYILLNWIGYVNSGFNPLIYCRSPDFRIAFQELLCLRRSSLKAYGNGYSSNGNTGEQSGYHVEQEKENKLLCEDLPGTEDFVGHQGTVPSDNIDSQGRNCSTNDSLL
# Chain of Muscarinic acetylcholine receptor M1 (Homo sapiens) (P11229 whole entry, looked up): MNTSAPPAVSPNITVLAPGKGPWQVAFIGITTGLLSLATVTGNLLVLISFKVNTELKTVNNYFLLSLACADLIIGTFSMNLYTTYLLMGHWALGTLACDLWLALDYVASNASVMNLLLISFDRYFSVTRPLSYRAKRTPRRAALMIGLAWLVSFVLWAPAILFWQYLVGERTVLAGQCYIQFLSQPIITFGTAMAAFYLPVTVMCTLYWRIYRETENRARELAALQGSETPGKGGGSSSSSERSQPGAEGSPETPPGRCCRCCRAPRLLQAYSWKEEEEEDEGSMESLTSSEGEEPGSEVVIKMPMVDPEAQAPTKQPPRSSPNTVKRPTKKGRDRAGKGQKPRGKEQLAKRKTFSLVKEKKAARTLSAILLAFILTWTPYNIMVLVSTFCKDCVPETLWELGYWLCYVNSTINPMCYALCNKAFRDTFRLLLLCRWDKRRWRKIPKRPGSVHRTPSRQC
# Chain of 5-hydroxytryptamine receptor 2A (Homo sapiens) (P28223 whole entry, looked up): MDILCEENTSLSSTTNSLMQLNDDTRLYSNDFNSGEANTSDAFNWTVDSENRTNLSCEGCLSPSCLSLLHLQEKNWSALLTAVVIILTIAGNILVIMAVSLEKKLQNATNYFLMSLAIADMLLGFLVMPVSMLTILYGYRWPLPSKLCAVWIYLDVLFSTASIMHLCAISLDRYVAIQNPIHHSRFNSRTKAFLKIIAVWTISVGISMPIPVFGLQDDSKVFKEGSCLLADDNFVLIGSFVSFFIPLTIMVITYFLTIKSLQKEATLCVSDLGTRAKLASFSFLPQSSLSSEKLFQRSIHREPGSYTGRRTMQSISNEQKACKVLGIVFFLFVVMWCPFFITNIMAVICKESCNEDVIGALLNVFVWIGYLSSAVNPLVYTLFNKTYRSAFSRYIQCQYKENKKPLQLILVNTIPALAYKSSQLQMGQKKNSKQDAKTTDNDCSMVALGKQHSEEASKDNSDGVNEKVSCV
# Chain of D(2) dopamine receptor (Homo sapiens) (P14416 whole entry, looked up): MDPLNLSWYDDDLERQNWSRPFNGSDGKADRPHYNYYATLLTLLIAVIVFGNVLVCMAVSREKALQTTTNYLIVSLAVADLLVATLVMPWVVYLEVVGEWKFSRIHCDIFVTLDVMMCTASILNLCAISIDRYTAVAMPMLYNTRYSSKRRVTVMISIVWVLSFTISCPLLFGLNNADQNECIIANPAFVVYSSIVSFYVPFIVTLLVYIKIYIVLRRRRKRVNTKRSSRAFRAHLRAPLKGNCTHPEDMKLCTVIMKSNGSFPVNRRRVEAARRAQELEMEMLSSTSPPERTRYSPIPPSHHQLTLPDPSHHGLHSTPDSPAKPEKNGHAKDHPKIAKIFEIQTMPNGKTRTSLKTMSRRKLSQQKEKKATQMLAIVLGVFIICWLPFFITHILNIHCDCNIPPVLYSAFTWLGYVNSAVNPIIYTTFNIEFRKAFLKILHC
# Chain of KiSS-1 receptor (Homo sapiens) (Q969F8 whole entry, looked up): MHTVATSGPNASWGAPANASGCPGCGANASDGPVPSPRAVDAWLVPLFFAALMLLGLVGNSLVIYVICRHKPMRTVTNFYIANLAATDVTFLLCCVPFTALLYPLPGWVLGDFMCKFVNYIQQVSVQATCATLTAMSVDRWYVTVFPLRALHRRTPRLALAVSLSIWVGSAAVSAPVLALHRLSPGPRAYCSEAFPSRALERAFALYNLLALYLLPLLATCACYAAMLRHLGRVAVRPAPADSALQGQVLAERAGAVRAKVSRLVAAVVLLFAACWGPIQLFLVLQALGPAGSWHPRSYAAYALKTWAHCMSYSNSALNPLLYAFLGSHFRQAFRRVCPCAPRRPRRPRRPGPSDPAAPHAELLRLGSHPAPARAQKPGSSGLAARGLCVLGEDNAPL
# Chain of Gonadotropin-releasing hormone receptor (Homo sapiens) (P30968 whole entry, looked up): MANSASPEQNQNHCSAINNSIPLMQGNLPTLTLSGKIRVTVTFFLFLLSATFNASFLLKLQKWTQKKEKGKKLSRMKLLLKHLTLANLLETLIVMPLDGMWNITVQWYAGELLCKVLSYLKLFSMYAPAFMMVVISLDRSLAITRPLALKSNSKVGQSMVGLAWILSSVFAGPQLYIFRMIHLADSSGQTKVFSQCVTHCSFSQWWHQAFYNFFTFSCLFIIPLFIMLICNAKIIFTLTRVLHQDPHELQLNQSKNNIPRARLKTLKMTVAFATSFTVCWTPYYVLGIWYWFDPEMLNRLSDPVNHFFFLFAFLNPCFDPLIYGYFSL
SMILES,Potency [1],Potency [2],Potency [3],Potency [4],Potency [5],Potency [6],Potency [7],Potency [8],Potency [9],Potency [10],Potency [11],Potency [12],Potency [13],Potency [14],Potency [15],Potency [16],Potency [17],Potency [18],Potency [19],Potency [20]
COc1nc(NC(C)C)nc(NC(C)C)n1,inactive,inactive,inactive,inactive,inactive,inactive,inactive,inactive,inactive,inactive,inactive,inactive,inactive,inactive,inactive,inactive,inactive,inactive,inactive,–
O=C(Cc1ccccc1)c1ccccc1,inactive,inactive,inactive,inactive,inactive,inactive,inactive,inactive,inactive,inactive,inactive,inactive,inactive,inactive,inactive,inactive,–,inactive,inactive,inactive
CCCCN(CCCC)N=O,inactive,inactive,inactive,inactive,inactive,inactive,inactive,inactive,inactive,inactive,inactive,inactive,inactive,inactive,inactive,–,inactive,inactive,inactive,inactive
CCC12COCN1COC2,inactive,inactive,inactive,inactive,inactive,inactive,inactive,inactive,inactive,inactive,inactive,inactive,inactive,inactive,inactive,inactive,inactive,inactive,inactive,–
O=[N+]([O-])c1ccccc1,inactive,inactive,inactive,inactive,inactive,inactive,inactive,inactive,inactive,inactive,inactive,inactive,inactive,inactive,inactive,inactive,–,inactive,inactive,inactive
O=C1C=CC(=O)C=C1,inactive,inactive,inactive,inactive,inactive,inactive,inactive,inactive,inactive,inactive,inactive,inactive,inactive,inactive,inactive,–,inactive,inactive,inactive,inactive
COC(C)(C)C,inactive,inactive,inactive,inactive,inactive,inactive,inactive,inactive,inactive,inactive,inactive,inactive,inactive,inactive,inactive,inactive,inactive,inactive,inactive,–
Clc1ccc(C(Cl)(Cl)Cl)c(Cl)c1,inactive,inactive,inactive,inactive,inactive,inactive,inactive,inactive,inactive,inactive,inactive,inactive,inactive,inactive,inactive,–,inactive,inactive,inactive,inactive
CC(O)CN(CC(C)O)CC(C)O (stereo not given),inactive,inactive,inactive,inactive,inactive,inactive,inactive,inactive,inactive,inactive,inactive,inactive,inactive,inactive,inactive,inactive,inactive,–,inactive,–
C=CC#N,inactive,inactive,inactive,inactive,inactive,inactive,inactive,inactive,inactive,inactive,inactive,inactive,inactive,inactive,inactive,inactive,–,inactive,inactive,inactive
ClC1=C(Cl)[C@]2(Cl)[C@@H]3[C@@H](Cl)[C@@H](Cl)C[C@@H]3[C@@]1(Cl)C2(Cl)Cl,inactive,inactive,inactive,inactive,inactive,inactive,inactive,inactive,inactive,inactive,inactive,inactive,inactive,inactive,inactive,inactive,inactive,–,inactive,inactive
Cc1ccc(CCl)cc1,inactive,inactive,inactive,inactive,inactive,inactive,inactive,inactive,inactive,inactive,inactive,inactive,inactive,inactive,inactive,inactive,–,inactive,inactive,inactive
N#Cc1ccc(O)cc1,inactive,inactive,inactive,inactive,inactive,inactive,inactive,inactive,inactive,inactive,inactive,inactive,inactive,inactive,inactive,inactive,–,inactive,inactive,inactive
COc1ccc2c3c1O[C@H]1[C@@H](O)C=C[C@H]4[C@@H](C2)N(C)CC[C@@]341,inactive,23.9 µM (active) and inactive,inactive,inactive,inactive,inactive,inactive,inactive,inactive,inactive,inactive,inactive,inactive,inactive,inactive,inactive,–,–,inactive,inactive
CCN(CC)C1CCCCC1,inactive,inactive,inactive,inactive,inactive,inactive,inactive,inactive,inactive,inactive,inactive,inactive,inactive,inactive,inactive,inactive,–,inactive,–,inactive
CC(C)=CC1C(C(=O)OCN2C(=O)C3=C(CCCC3)C2=O)C1(C)C (stereo not given),inactive,48.6 µM (active) and 26.6 µM (active),inactive,inactive,inactive,inactive,inactive,inactive,inactive,inactive,inactive,inactive,inactive,8.18 µM (active),inactive,–,inactive,inactive,inactive,inactive
Cc1cc(Cl)ccc1OCC(=O)O,inactive,inactive,inactive,inactive,inactive,inactive,inactive,inactive,inactive,inactive,inactive,inactive,inactive,inactive,inactive,–,inactive,inactive,inactive,inactive
CC(=O)[C@H]1CC[C@H]2[C@@H]3CC[C@H]4C[C@](C)(O)CC[C@]4(C)[C@H]3CC[C@]12C,inactive,inactive,inactive,inactive,inactive,inactive,inactive,inactive,inactive,inactive,inactive,inactive,inactive,inactive,inactive,inactive,–,–,inactive,inactive
O=C(CCl)c1ccccc1,inactive,62 µM (active) and 54.5 µM (active),inactive,inactive,inactive,inactive,inactive,inactive,inactive,inactive,inactive,inactive,inactive,inactive,inactive,inactive,inactive,inactive,–,–
O=[N+]([O-])c1cc(Cl)c(Cl)c(Cl)c1,inactive,inactive,inactive,inactive,inactive,inactive,inactive,inactive,inactive,inactive,inactive,inactive,inactive,inactive,inactive,inactive,inactive,inactive,inactive,–
Nc1ccc2ccccc2c1,inactive,37.2 µM (active) and 27.3 µM (active),inactive,inactive,inactive,inactive,inactive,inactive,inactive,inactive,inactive,inactive,inactive,inactive,inactive,inactive,–,inactive,inactive,inactive
CN(C)P(=O)(N(C)C)N(C)C,inactive,inactive,inactive,inactive,inactive,inactive,inactive,inactive,inactive,inactive,inactive,inactive,inactive,inactive,inactive,–,inactive,inactive,inactive,inactive
CCCCCCCCn1cc[n+](C)c1,inactive,inactive,inactive,inactive,inactive,inactive,inactive,inactive,inactive,inactive,inactive,inactive,inactive,9.41 µM (active) and 3.78 µM (active) and inactive,inactive,inactive,inactive,–,inactive,–
CCCC(=O)Cl,inactive,inactive,inactive,inactive,inactive,inactive,inactive,inactive,inactive,inactive,inactive,inactive,inactive,inactive,inactive,inactive,inactive,inactive,inactive,–
N#Cc1cc([N+](=O)[O-])ccc1N,inactive,inactive,inactive,inactive,inactive,inactive,inactive,inactive,inactive,inactive,inactive,inactive,inactive,inactive,inactive,inactive,inactive,inactive,inactive,–
CC1(C)[C@H](C(=O)O[C@H](C#N)c2cccc(Oc3ccccc3)c2)[C@@H]1/C=C(\Cl)C(F)(F)F,inactive,inactive,inactive,inactive,inactive,inactive,inactive,inactive,inactive,inactive,inactive,inactive,inactive,inactive,inactive,–,inactive,inactive,–,inactive
C=C(C)[C@@H]1CC=C(C=O)CC1,inactive,inactive,inactive,inactive,inactive,inactive,inactive,inactive,inactive,inactive,inactive,inactive,inactive,inactive,inactive,inactive,–,inactive,inactive,inactive
Cc1ncc(CNC(=O)N(CCCl)N=O)c(N)n1,inactive,inactive,inactive,inactive,inactive,inactive,inactive,inactive,inactive,inactive,inactive,inactive,inactive,inactive,inactive,–,inactive,inactive,inactive,inactive
